Bioassay records from PubChem.
Hits are enriched below; roughly 2.6% of the tested compounds scored in any of these assays.
HEK293 tox: cytotoxic in the GLP-1 receptor inverse agonist counter-screen | HEK293 cAMP-luciferase reporter cells, luminescence, 24 h | Potency, µM (top dose mostly 38.3 µM), without a hit: at the top dose activity change, negative = inhibition, most hits filed as inhibitors | 410,000 tested, 0.13% active | AID 624418;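 further: loss of luciferase light is scored as toxicity; on the % scale 0 is the no-effect control and ±100 the full control effect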
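To flag toxic compounds, the library was rerun on cells for 24 hr at 37 deg C and 5% CO2. Viability-linked luminescence was captured 12 min after adding luciferase detection reagent.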
GLP1R inv ag: acts as inverse agonist at human GLP-1 receptor; P43220; HEK293 GLP-1R CRE-luciferase, luminescence, 24 h; GLP-1R form is constitutively active; Potency, µM (doses to about 38.3 µM), for inactives: at the highest dose activity change, negative = inhibition, usual class: inhibitors; 410,000 tested, 1.6% active; AID 624417; further: on the % scale 0 is the no-effect control and ±100 the full control effect; nearly all actives have a fitted effect of over 55% in size
Target sequence (P43220 whole entry, looked up): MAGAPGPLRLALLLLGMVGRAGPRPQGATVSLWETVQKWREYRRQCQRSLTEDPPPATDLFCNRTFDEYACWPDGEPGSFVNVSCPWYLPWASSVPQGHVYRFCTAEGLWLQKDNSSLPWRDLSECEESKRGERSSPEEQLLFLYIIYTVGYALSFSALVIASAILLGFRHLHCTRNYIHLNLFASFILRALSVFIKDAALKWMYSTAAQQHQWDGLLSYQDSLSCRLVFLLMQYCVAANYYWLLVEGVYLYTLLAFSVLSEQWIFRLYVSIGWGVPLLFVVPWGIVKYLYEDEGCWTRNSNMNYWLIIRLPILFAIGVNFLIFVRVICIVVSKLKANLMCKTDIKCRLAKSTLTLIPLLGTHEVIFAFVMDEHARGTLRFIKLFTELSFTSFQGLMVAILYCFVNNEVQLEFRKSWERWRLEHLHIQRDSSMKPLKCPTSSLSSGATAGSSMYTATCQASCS
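qHTS in 1536-well format: reporter HEK293 cells expressing constitutive GLP-1R activity in DMEM + 10% Nu serum, 24 hr with compounds at 37 deg C, luminescence read after 12 min with detection reagent.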
BRCA1 expr act: increases BRCA1 expression; MCF7-BRCA1-FFLuc reporter, luminescence, 48 h; response scale: scaled: vehicle 0%, 10 µM genistein 100%; Potency, µM (series often up to 46.1 µM), for the others: at the highest dose activation, usual class: activators; 380,000 tested, 1.1% active; AID 624202; further: nearly all actives have a fitted effect of over 80% in size
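Quantitative HTS in MCF7 cells stably reporting BRCA1 expression via firefly luciferase. Compound treatment lasts 48 h at 37 °C in phenol-red free MEM. Activation is expressed relative to genistein at 10 microM and DMSO.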
GLP1R ag: activates the human GLP-1 receptor; P43220; HEK293 GLP-1R CRE-luciferase, luminescence, 4-6 h; cells express a hypersensitive GLP-1R form; Potency, µM (top dose mostly 45.6 µM), without a hit: at the top dose activation, most hits filed as activators; 380,000 tested, 0.007% active; AID 624172; further: % of control where 0% means no effect
The depositor's hits bear a star; [ ] = dose if it differs, or a comment. The call rests on the fitted dose curve; in most records, active means well fitted curve in the direction sought with a large enough effect; inconclusive means small, poorly fitted or top-dose-only effect, or another doubt; inactive means no such curve, though single readings can be large; an effect the other way counts as inactive or inconclusive. Potency means the concentration at half of the fitted maximal effect.

CCCCN=C1NN=C(c2ccc(C)c(C)c2)CS1 was read as HEK293 tox inconclusive, GLP1R inv ag inconclusive, BRCA1 expr act inconclusive and GLP1R ag 7%.
Screening CCc1ccc(NCc2cc3cc(OC)c(OC)cc3n(CC(=O)Nc3cc(C)ccc3C)c2=O)cc1 returned HEK293 tox 2%, GLP1R inv ag 5%, BRCA1 expr act 9% and GLP1R ag 17%.
`COc1ccc(Br)cc1CNC(=O)C1CCCCN1S(=O)(=O)c1ccc(F)cc1` (stereo not drawn) gave HEK293 tox -11% and GLP1R inv ag inconclusive.
Screening CCOc1nc(NC2CCCCC2)nc(NC(C)(C)C)n1 returned HEK293 tox 4%, GLP1R inv ag 5.6µM*, BRCA1 expr act -15% and GLP1R ag 1%.
For COc1cc(NC(=O)c2cc3ccccc3cc2O)c(OC)cc1Cl the results were HEK293 tox 37%, GLP1R inv ag inconclusive, BRCA1 expr act -65% and GLP1R ag -3%.
COC(=O)c1c(-c2cccnc2)csc1NC(=O)c1ccc2c(c1)OCO2 was read as HEK293 tox 10%, GLP1R inv ag 109%, BRCA1 expr act 2.2µM* and GLP1R ag 0%.
For O=C(Nc1ccc2ncccc2c1)c1ccccc1Br the results were HEK293 tox 5%, GLP1R inv ag -17%, BRCA1 expr act 7.1µM* and GLP1R ag 24%.
Screening Cc1ccc(N/C=C/c2onc(C)c2[N+](=O)[O-])cc1 returned HEK293 tox 6%, GLP1R inv ag 14%, BRCA1 expr act 6.3µM* and GLP1R ag -1%.
For COc1ccc(-c2csc(NC(=O)C3CSC4(C)CCC(=O)N34)n2)c(OC)c1 (stereo not drawn) the results were HEK293 tox -3%, GLP1R inv ag inconclusive, BRCA1 expr act -14% and GLP1R ag 5%.
Screening CCCN1CCN(C(=O)C2CCN(S(=O)(=O)c3c(C)noc3/C=C/c3ccc(C)cc3)CC2)CC1 returned HEK293 tox inconclusive, GLP1R inv ag 3.2µM*, BRCA1 expr act -12% and GLP1R ag 8%.
Screening O=C(NNC(=O)c1ccccc1OCc1ccc(F)cc1)c1ccccc1O returned HEK293 tox -2%, GLP1R inv ag inconclusive, BRCA1 expr act -76% and GLP1R ag -5%.
Screening Nc1c(Br)cc(/C=C2\C=Cc3ccccc32)cc1Br returned BRCA1 expr act -4%.
Screening O=[N+]([O-])c1nn(-c2ccc3c(c2)OCCO3)n(O)c1=Nc1ccc(Cl)cc1 returned HEK293 tox inconclusive, GLP1R inv ag inconclusive, BRCA1 expr act -81% and GLP1R ag -11%.
For Cc1cc(Nc2ccc(Cl)cc2)n(-c2ccccc2)n1 the results were HEK293 tox -4%, GLP1R inv ag 2.8µM*, BRCA1 expr act -34% and GLP1R ag 1%.
Screening COc1ccccc1NC(=O)CSc1nc2ccccc2cc1Cc1ccccc1 returned HEK293 tox 4%, GLP1R inv ag 10µM*, BRCA1 expr act 0% and GLP1R ag 1%.
For COc1cccc(CNc2nc(NC(C)C)nc3ccsc23)c1OC the results were HEK293 tox inconclusive, GLP1R inv ag 11µM*, BRCA1 expr act -45% and GLP1R ag -2%.
For NC(=S)NN=C1CCCCCCCCCC1 the results were HEK293 tox inconclusive, GLP1R inv ag inconclusive, BRCA1 expr act -32% and GLP1R ag -3%.
Screening CC(C)Oc1ccc(CNC(=O)c2ccc(NC(=O)N3CCSc4ncccc43)cc2)cc1 returned HEK293 tox 9% and GLP1R inv ag 9%.
Screening CC1(C(=O)NCc2cccc3ccccc23)CCN1Cc1ccc2ccccc2c1 (stereo not drawn) returned HEK293 tox -18%, GLP1R inv ag inconclusive, BRCA1 expr act -27% and GLP1R ag -6%.
`S=C1NCCc2ccccc2C1c1ccccc1Cl` (stereo not drawn) gave HEK293 tox inconclusive, GLP1R inv ag inconclusive, BRCA1 expr act -23% and GLP1R ag -6%.
